Experimental findings from PubChem BioAssay AID1851 (National Center for Advancing Translational Sciences (NCATS), 2009) are described below.

Out of some 16,000 compounds screened, about 5,700 (36%) were called active. About 24% were inconclusive and are not listed. The list shows a part of the results. Values without a mark were called inactive. The call rests on the fitted dose curve; in most records, active means well fitted curve in the direction sought with a large enough effect; inconclusive means small, poorly fitted or top-dose-only effect, or effect the other way; inactive means no such curve, though single readings can be large or run the other way. Square brackets hold non-standard residues; d marks the D form. Peptide text beside a SMILES is read from it. Ac5c = NC1(C(=O)O)CCCC1
On the % scale 0 is the no-effect control and ±100 the full control effect.

Sequence of Cytochrome P450 1A2 (Homo sapiens) (P05177 whole entry, looked up): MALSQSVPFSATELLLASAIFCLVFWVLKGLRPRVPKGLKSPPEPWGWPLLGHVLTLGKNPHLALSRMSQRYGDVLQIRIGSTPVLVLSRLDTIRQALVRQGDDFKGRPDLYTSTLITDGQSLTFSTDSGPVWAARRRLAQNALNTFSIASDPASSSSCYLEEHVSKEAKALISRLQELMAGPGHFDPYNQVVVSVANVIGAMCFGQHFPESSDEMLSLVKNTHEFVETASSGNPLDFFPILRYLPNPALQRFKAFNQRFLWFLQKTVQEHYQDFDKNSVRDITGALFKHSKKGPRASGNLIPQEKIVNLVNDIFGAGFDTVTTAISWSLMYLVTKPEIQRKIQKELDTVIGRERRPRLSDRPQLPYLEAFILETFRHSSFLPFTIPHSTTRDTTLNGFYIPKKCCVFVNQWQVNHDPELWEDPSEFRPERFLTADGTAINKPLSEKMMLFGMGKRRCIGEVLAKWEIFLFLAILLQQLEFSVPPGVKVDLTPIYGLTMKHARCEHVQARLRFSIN

The assay has as its target Cytochrome P450 1A2 (Homo sapiens) (UniProt P05177). The assay is described as follows: Cytochrome panel assay with activity outcomes. The following applies: recombinant CYP, pro-luciferin dealkylation, luminescence, p450-cyp1a2; series mostly up to 57.1 µM; activity, negative = inhibition: at the top concentration.
As to `CN(C)CCNCCN`, the “activity, negative = inhibition” value was -0.129% [at 11.4 µM]. `COc1cc(C(=O)Nc2ccc(-c3nnc(-c4ccco4)o3)cc2)cc(OC)c1OC`: the “activity, negative = inhibition” value is 14.3%. Turning to `Cc1cc(C)n(-c2ccc(F)cc2)c(=O)c1C(=O)O`, the “activity, negative = inhibition” value is 3.85%. For the compound `CC(=O)Nc1c(C(=O)N2CCOCC2)cnn1-c1ccc(C)c(C)c1`, the “activity, negative = inhibition” value is 41.4%. `CCOC(=O)NNc1nncc2ccccc12`: the concentration at half-maximal activity (AC50) was 5.01 µM (active).

Take `O=C(CCn1c(=O)[nH]c2ccsc2c1=O)Nc1ccc(F)c(F)c1`: the “activity, negative = inhibition” value is -23%. For `CCOc1cc2[nH]c(=S)n(CCCC(=O)NCc3ccco3)c(=O)c2cc1OCC`, the “activity, negative = inhibition” value was -24.3%. For the compound `Cc1[nH]c(N)nc(=S)c1CCC(=O)O`, the activity, negative = inhibition is -11.2% [at 11.4 µM]. For `c1ccc2cc(NCNc3ccc4ccccc4c3)ccc2c1`, the concentration at half-maximal activity (AC50) is 0.631 µM (active). Consider `NCC(=O)NC1(C(=O)O)CCCC1` (H-Gly-[Ac5c]-OH), for which the activity, negative = inhibition was -5.18% [at 11.4 µM]. In the case of `Cc1ccc(-n2ncc3c(=O)n(CC(=O)NCC4CCCO4)cnc32)cc1` (centres undefined), the “activity, negative = inhibition” value was -21.7%. On to `CC(C)N=c1scc(-c2ccco2)n1/N=C/c1ccc(O)c(O)c1`, for which the AC50 is 15.8 µM (active). On to `O=C(N[C@@H](Cc1ccccc1)C(=O)CCl)OCc1ccccc1`, for which the AC50 is 3.16 µM (active). As for `Cc1ccc(-n2c(C)cc(C(=S)N3CCOCC3)c2C)cc1C`, the “activity, negative = inhibition” value was -22.6%. Take `O=C(O)c1c(-c2c3ccc(=O)cc-3oc3cc(O)ccc23)cc2ccccc2c1-c1ccccc1`: the activity, negative = inhibition is -17.6% [at 2.29 µM]. For the compound `CC(C)=NO[C@@H](C)CN1CCCCc2nc(C)c(C)cc21`, the activity, negative = inhibition was -10.5% [at 11.4 µM]. As to `CC(=O)Oc1cc(C(F)(F)F)ccc1C(=O)O`, the activity, negative = inhibition was -7.55% [at 25.6 µM].

`C(=N\n1cnnc1)/c1cccn1-c1ccccc1`: the AC50 was 8.91 µM (active). Still for that read-out and setting: the result for `Cn1c(=N)c(S(=O)(=O)c2ccc(F)cc2)cc2c(=O)n3ccccc3nc21` reads 12.6 µM (active); that for `Cn1c(Oc2ccccc2)c(C=O)c2ccccc21`, 7.08 µM (active). As for `CCCCNC(=O)NS(=O)(=O)c1cnccc1Sc1ccc(Cl)cc1`, the “activity, negative = inhibition” value is 1.56%. Still for that read-out and setting: the figure for `Cc1cc(=O)[nH]c2c1c(C)nn2C1CCOC(C)(C)C1` (centres undefined) is -2.35%; for `CSCC[C@@H]1NC(=O)C/C=C\[C@@H](C)COC(=O)[C@H](C)COC1=O` it is -2.99% [at 11.4 µM]; for `CCOc1cc2[nH]c(=O)n(CCCC(=O)NCc3ccc(OC)cc3)c(=O)c2cc1OCC` it is -7.25%. Consider `COC(=O)CC[C@@H](C)[C@H]1CC[C@H]2[C@H]3CC[C@H]4C[C@@H]5CC[C@@]4(C)C3(O5)[C@@H](Br)[C@@H](Br)[C@@]12C`, for which the activity, negative = inhibition is -8.93% [at 11.4 µM]. With `CC[C@H](CN(C)C)C(=O)c1ccco1`, the activity, negative = inhibition was -9.05% [at 11.4 µM].

As for `CSc1ccc(NC(=O)Nc2cc(C)ccn2)cc1`, the AC50 was 0.501 µM (active).

As to `Cc1nc2ncnn2c(C)c1CCC(=O)NCc1ccco1`, the “activity, negative = inhibition” value was -27.7%.

In the case of `C=C1C=C(Br)C2(OCCCO2)[C@H]2OC12` (some centres undefined), the activity, negative = inhibition is -2.64% [at 11.4 µM]. Regarding `CN(/C=C/C(=O)C(F)(F)F)Cc1ccccc1`, the “activity, negative = inhibition” value is -22.8%. As to `CCOC(=O)CSc1nc2ccccc2c(=O)n1CC1CCC(C(=O)NCc2ccco2)CC1` (centres undefined), the “activity, negative = inhibition” value is 3.61%. For `Fc1ccc(C2=Nn3c(Cc4ccccc4F)nnc3SC2)cc1`, the AC50 is 0.355 µM (active). On the same count and under the same terms, the figure for `CCOC(=O)c1c(NC(=O)Nc2ccccc2)sc(C)c1C` is 3.55 µM (active); for `COc1ccc2c(c1)c(CC(=O)O)c(C)n2Cc1ccc(Cl)cc1` it is 31.6 µM (active).

Regarding `S=C1N[C@H](c2ccccc2)N[C@H](c2ccccc2)S1`, the concentration at half-maximal activity (AC50) was 3.16 µM (active).

For the compound `O=C(Cn1cccc1C(=O)c1ccccc1)NCc1cccs1`, the AC50 is 20 µM (active). On the same count and under the same terms, the figure for `O=[N+]([O-])c1cccnc1N1CCCCC1` is 5.01 µM (active); for `CC(C)OC(=O)C(C)(C)Oc1ccc(C(=O)c2ccc(Cl)cc2)cc1` it is 5.01 µM (active).

In the case of `Cc1ccccc1-c1cncnc1NCc1cccnc1`, the concentration at half-maximal activity (AC50) is 15.8 µM (active). For the compound `Cc1ccc(S(=O)(=O)Oc2ccc(C3C4=C(CCCC4=O)OC4=C3C(=O)CCC4)cc2)cc1`, the “activity, negative = inhibition” value was -2.04%. Still for that read-out and setting: the figure for `O=C(O)CSCNC(=O)CC12CC3CC(CC(C3)C1)C2` is -1.39%. `CS(=O)(=O)N1CCC[C@@]2(CCN(c3ncccn3)C2)C1`: the “activity, negative = inhibition” value is -2.13%. As to `COC(=O)/C=C/CSC1=N/C(=C/c2ccc(-n3cncn3)cc2)C(=O)N1`, the concentration at half-maximal activity (AC50) is 1 µM (active).

Turning to `Cc1sc(NC(=O)C(C)C)c(C(=O)Nc2ccccc2)c1C`, the concentration at half-maximal activity (AC50) is 1.26 µM (active). Consider `CCOC(=O)c1c(-c2ccccc2)csc1NC(=O)c1cccc(N2C(=O)CCC2=O)c1`, for which the AC50 was 8.91 µM (active). `S=C1NC2=C(C(c3ccc(Br)cc3)N1)N1CCC2CC1` (centres undefined): the “activity, negative = inhibition” value was -12.2%. On the same count and under the same terms, the figure for `CCn1c(CCNC(=O)c2ccc(Cl)cc2Cl)n[nH]c1=S` is 2.13%; for `O=C(O)c1cc(S(=O)(=O)N2CCCCC2)ccc1F` it is 14.6%; for `COc1cccc(-c2cc(C(=O)N/N=C/c3ccc(OC)c(COC(C)=O)c3)c3ccccc3n2)c1` it is -28.3%.
